Among the data in PubChem BioAssay AID1511 (Johns Hopkins Ion Channel Center, 2009) are activation (rescue from dofetilide block), less the hit threshold values, retold here.

In all, about 310,000 compounds went through this assay and about 1,600 (0.52%) were called active. Only a selection was taken, and actives are over-represented in it overall. A number with no mark means an inactive call.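 How the source made its calls: active means activation above the mean of controls blocked by dofetilide plus 5 SD; inactive means the rest.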

In the assay the target is Voltage-gated inwardly rectifying potassium channel KCNH2 (Homo sapiens) (UniProt Q12809). The assay can be described thus: compounds relieving dofetilide block of hERG – cell-based, CHO-hERG, FluxOR thallium flux, dofetilide IC70, primary screen (AID 1511).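 Further: thallium influx through hERG after potassium depolarization seen as dye fluorescence rise.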 The conditions noted are these: dofetilide IC70 present, at 10 µM, stronger effect = higher value.
Chain of Voltage-gated inwardly rectifying potassium channel KCNH2 (Homo sapiens) (Q12809 whole entry, looked up): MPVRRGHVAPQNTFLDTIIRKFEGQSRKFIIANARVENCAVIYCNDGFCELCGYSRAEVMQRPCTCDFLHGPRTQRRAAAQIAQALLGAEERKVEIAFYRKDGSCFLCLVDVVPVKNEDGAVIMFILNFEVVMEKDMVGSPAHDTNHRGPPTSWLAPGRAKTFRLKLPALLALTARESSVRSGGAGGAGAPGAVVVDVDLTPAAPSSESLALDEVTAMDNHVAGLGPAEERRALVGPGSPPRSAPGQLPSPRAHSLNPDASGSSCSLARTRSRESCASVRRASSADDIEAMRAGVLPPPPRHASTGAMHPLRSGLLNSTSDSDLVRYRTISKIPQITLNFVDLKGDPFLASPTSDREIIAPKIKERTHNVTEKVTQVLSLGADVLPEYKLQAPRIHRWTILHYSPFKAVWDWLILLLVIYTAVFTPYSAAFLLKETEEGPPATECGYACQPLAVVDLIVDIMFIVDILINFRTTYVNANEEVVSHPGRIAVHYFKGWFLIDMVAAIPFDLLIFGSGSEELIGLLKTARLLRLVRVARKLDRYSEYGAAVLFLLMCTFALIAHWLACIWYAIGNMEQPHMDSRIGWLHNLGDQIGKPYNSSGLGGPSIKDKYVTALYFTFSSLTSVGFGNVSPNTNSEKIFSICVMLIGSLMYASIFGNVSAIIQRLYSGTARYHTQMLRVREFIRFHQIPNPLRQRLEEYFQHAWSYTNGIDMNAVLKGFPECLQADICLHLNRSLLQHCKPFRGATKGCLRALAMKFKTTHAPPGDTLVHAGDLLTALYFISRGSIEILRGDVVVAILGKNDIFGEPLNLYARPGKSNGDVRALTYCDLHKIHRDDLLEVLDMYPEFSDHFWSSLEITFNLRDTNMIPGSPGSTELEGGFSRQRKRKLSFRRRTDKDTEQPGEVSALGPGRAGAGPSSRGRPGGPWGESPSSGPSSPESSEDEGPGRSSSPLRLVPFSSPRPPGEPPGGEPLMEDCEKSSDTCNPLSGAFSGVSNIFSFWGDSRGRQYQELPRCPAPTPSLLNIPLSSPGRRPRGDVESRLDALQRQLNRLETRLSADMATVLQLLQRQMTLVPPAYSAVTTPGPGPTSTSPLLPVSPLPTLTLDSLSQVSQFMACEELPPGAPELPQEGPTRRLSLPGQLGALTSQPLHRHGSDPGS
Take `CCCCNC(=O)c1ccc(-n2c(=S)[nH]c3ccccc3c2=O)cc1`: the activation (rescue from dofetilide block), less the hit threshold is -10.5%.
Regarding `COCCCNC(=O)/C(C#N)=C/c1c(N2CCCCCC2)nc2ccccn2c1=O`, the activation (rescue from dofetilide block), less the hit threshold was -4.19%.
Regarding `O=C(CCn1c(=S)[nH]c2cc3c(cc2c1=O)OCO3)NCc1ccc(Cl)cc1`, the activation (rescue from dofetilide block), less the hit threshold was 4.99% (active).
With `Cc1ccc(N(CC(=O)Nc2cc(C)cc(C)c2)S(=O)(=O)c2cccc3nonc23)cc1`, the activation (rescue from dofetilide block), less the hit threshold was 4.86% (active).
Consider `NS(=O)(=O)c1ccc(CNC(=O)c2ccc(Cl)cc2[N+](=O)[O-])cc1`, for which the activation (rescue from dofetilide block), less the hit threshold was -2.96%.
The figure for `O=C(O)CN(Cc1ccco1)S(=O)(=O)c1ccc(F)cc1` is -6.3%; for `CCCCCC1CCC(c2nnc(SCC(C)=O)o2)CC1` (stereo not drawn) it is 5.95% (active).
In the case of `CCCCOC(=O)NCN1C(=O)C2C3C=CC(C3)C2C1=O` (stereo not drawn), the activation (rescue from dofetilide block), less the hit threshold is -3.35%.
The same measure for `C=CCN1C(=O)C(Cc2ccc(OCC)cc2)SC1=Nc1ccc(C(=O)O)cc1` (stereo not drawn): 5.1% (active); for `COc1ccc(OC)c(C2C3=C(N=c4s/c(=C\c5cccc(O)c5)c(=O)n42)c2ccccc2CC3)c1` (stereo not drawn): -0.7%; for `Cc1ccc(NS(=O)(=O)c2ccc(C)c(NC(=O)COc3ccc4ccccc4c3)c2)c(C)c1`: -12.4%.
Turning to `CCOc1ccc(CCN2C(=O)c3cccnc3C2=O)cc1OCC`, the activation (rescue from dofetilide block), less the hit threshold was -5.29%.
Regarding `Cc1cc(C)c(NC(=O)CSc2nc3ccncc3[nH]2)c(C)c1`, the activation (rescue from dofetilide block), less the hit threshold was -2.72%.
In the case of `COc1cc(OC)cc(/C(N)=N/O)c1`, the activation (rescue from dofetilide block), less the hit threshold is -15.6%.
The figure for `COc1ccc(N2CCN(c3ccc([N+](=O)[O-])nc3)CC2)cc1` is 7.73% (active); for `CC(C)(C)c1cc(P(=O)(c2ccccc2)c2ccccc2)ccc1O` it is -11.2%; for `Cc1ccc(C(=O)NC(=S)Nc2ccccc2C)cc1` it is -5.4%.
Turning to `O=C(Nc1ccc(OCC(=O)N2CCOCC2)cc1)c1cc(F)c(F)cc1Cl`, the activation (rescue from dofetilide block), less the hit threshold is -9.32%.
The figure for `COC(=O)c1cccc(-n2[nH]nnc2=S)c1` is -7.53%; for `Cc1ccc(S(=O)(=O)Oc2ccc(/C=N/NC(=O)c3c(Cl)cnn3C)cc2)cc1` it is -18.1%.
In the case of `CCCCNC(=O)CCn1c(=S)[nH]c2cc3c(cc2c1=O)OCO3`, the activation (rescue from dofetilide block), less the hit threshold is -6.01%.
The same measure for `COc1ccccc1N1CCN(c2ccc([N+](=O)[O-])nc2)CC1`: -22%; for `COc1ccc(CCNC(=O)NS(=O)(=O)c2ccc(C)cc2)cc1OC`: 0.48%; for `OC1CN=C2Sc3ccccc3N2C1` (stereo not drawn): 4.61% (active).
On to `CCNC(=S)Nc1ccc(OC(F)(F)F)cc1`, for which the activation (rescue from dofetilide block), less the hit threshold was -17.9%.
With `Cc1cccc(C)c1NC(=O)CS(=O)CC(=O)N1CCN(c2ccccc2)CC1` (stereo not drawn), the activation (rescue from dofetilide block), less the hit threshold was -5.6%.
Consider `Cc1nn(C)cc1N1C(=O)c2cccc3c(N)ccc(c23)C1=O`, for which the activation (rescue from dofetilide block), less the hit threshold was -54.8%.
Take `C=Cn1cc[n+](CC(=O)c2ccc(OC)c(OC)c2)c1`: the activation (rescue from dofetilide block), less the hit threshold was -13.3%.
Regarding `COc1ccc(CCNC(=O)C(=O)Nc2ccc3nc4n(c(=O)c3c2)CCCCC4)cc1OC`, the activation (rescue from dofetilide block), less the hit threshold was -11.8%.
The figure for `CCOC(=O)c1c(NC(=S)NC)sc2c1CCCC2` is 28.9% (active); for `Cc1cc(C)c2c(n1)sc1c(=O)n(-c3ccccc3)c(=O)[nH]c12` it is -5.76%.
With `Cc1c(NC(=O)C(C)Oc2cccc(Cl)c2)c(=O)n(-c2ccccc2)n1C` (stereo not drawn), the activation (rescue from dofetilide block), less the hit threshold was -2.29%.
The figure for `O=C(Cn1cnc2ccccc2c1=O)Nc1cccc(S(=O)(=O)N2CCCCC2)c1` is -13.8%; for `Cc1nn(CC2CC2)c(=O)n1N(C)c1ncc(C(F)(F)F)cc1Cl` it is -8.88%.
Turning to `CCN1CCN(c2nc(Nc3cccc(F)c3)nc(N)c2[N+](=O)[O-])CC1`, the activation (rescue from dofetilide block), less the hit threshold is 1.19%.
On to `COc1ccc(CN2CCOC2=O)cc1OC`, for which the activation (rescue from dofetilide block), less the hit threshold is -6.78%.
The figure for `CC1CCN(C(=S)NC2CC3CCC2C3)CC1` (stereo not drawn) is -8.02%; for `CCOC(=O)c1cc(-c2ccc(Cl)s2)nc2c1c(C)nn2C` it is -9.55%; for `CCOC(=O)N1CCN(C(=O)c2ccc(CN(c3ccc(C)c(C)c3)S(C)(=O)=O)cc2)CC1` it is 4.64% (active).
As for `Cc1ccc2nc(-c3ccncc3)cc(C(=O)Nc3ccc4c(c3)OCCO4)c2c1`, the activation (rescue from dofetilide block), less the hit threshold was 6.28% (active).
`CCOC(=O)CSC1=N/C(=C/c2ccc(-n3cncn3)cc2)C(=O)N1C(C)=O`: the activation (rescue from dofetilide block), less the hit threshold was -12%.
For `Cc1nc2ccc(C(=O)N/N=C/c3ccc(O)cc3)cc2[nH]1`, the activation (rescue from dofetilide block), less the hit threshold was -13.1%.
`Cc1cccc(C(=O)NCCCN(C)CCCNC(=O)c2cccc(C)c2)c1`: the activation (rescue from dofetilide block), less the hit threshold is -3.82%.
Take `O=C1CCN(CCCc2ccccc2)CCN1CCO`: the activation (rescue from dofetilide block), less the hit threshold was 5.3% (active).
On to `CC1CCCN(C(=O)c2ccc3c(c2)C(=O)N(CCC2=CCCCC2)C3=O)C1` (stereo not drawn), for which the activation (rescue from dofetilide block), less the hit threshold is -17.2%.
For the compound `Cc1cc(Cl)ccc1NNC(=O)c1snnc1C`, the activation (rescue from dofetilide block), less the hit threshold is -9.34%.
Take `O=C(COC(=O)c1ccccc1NC(=O)c1ccco1)Nc1ccc2c(c1)OC(F)(F)O2`: the activation (rescue from dofetilide block), less the hit threshold is -13.6%.
`O=C1CC(c2cccc(F)c2)C2=C(CCCC2=O)N1` (stereo not drawn): the activation (rescue from dofetilide block), less the hit threshold is -5.36%.
